In the supplement of paper PMC11732987, “Enantioselective OTUD7B fragment discovery through chemoproteomics screening and high-throughput optimisation” (Communications Chemistry, 2025):

What was measured:
Assay in all cases: log2 ratio of Biotin-Ahx-Ub-VS probe labelling (fragment/DMSO); higher = less target engagement (more negative = stronger competition), active = hit call of the paper (q ≤ 0.05, log2 ratio ≤ -1)
Settings in all cases: compound concentration: 200 uM; treatment time: 3 h
[1] = molecular target: USP34 (UniProt Q70CQ2)
USP34, sequence (Q70CQ2 whole entry, the tested form may be a part): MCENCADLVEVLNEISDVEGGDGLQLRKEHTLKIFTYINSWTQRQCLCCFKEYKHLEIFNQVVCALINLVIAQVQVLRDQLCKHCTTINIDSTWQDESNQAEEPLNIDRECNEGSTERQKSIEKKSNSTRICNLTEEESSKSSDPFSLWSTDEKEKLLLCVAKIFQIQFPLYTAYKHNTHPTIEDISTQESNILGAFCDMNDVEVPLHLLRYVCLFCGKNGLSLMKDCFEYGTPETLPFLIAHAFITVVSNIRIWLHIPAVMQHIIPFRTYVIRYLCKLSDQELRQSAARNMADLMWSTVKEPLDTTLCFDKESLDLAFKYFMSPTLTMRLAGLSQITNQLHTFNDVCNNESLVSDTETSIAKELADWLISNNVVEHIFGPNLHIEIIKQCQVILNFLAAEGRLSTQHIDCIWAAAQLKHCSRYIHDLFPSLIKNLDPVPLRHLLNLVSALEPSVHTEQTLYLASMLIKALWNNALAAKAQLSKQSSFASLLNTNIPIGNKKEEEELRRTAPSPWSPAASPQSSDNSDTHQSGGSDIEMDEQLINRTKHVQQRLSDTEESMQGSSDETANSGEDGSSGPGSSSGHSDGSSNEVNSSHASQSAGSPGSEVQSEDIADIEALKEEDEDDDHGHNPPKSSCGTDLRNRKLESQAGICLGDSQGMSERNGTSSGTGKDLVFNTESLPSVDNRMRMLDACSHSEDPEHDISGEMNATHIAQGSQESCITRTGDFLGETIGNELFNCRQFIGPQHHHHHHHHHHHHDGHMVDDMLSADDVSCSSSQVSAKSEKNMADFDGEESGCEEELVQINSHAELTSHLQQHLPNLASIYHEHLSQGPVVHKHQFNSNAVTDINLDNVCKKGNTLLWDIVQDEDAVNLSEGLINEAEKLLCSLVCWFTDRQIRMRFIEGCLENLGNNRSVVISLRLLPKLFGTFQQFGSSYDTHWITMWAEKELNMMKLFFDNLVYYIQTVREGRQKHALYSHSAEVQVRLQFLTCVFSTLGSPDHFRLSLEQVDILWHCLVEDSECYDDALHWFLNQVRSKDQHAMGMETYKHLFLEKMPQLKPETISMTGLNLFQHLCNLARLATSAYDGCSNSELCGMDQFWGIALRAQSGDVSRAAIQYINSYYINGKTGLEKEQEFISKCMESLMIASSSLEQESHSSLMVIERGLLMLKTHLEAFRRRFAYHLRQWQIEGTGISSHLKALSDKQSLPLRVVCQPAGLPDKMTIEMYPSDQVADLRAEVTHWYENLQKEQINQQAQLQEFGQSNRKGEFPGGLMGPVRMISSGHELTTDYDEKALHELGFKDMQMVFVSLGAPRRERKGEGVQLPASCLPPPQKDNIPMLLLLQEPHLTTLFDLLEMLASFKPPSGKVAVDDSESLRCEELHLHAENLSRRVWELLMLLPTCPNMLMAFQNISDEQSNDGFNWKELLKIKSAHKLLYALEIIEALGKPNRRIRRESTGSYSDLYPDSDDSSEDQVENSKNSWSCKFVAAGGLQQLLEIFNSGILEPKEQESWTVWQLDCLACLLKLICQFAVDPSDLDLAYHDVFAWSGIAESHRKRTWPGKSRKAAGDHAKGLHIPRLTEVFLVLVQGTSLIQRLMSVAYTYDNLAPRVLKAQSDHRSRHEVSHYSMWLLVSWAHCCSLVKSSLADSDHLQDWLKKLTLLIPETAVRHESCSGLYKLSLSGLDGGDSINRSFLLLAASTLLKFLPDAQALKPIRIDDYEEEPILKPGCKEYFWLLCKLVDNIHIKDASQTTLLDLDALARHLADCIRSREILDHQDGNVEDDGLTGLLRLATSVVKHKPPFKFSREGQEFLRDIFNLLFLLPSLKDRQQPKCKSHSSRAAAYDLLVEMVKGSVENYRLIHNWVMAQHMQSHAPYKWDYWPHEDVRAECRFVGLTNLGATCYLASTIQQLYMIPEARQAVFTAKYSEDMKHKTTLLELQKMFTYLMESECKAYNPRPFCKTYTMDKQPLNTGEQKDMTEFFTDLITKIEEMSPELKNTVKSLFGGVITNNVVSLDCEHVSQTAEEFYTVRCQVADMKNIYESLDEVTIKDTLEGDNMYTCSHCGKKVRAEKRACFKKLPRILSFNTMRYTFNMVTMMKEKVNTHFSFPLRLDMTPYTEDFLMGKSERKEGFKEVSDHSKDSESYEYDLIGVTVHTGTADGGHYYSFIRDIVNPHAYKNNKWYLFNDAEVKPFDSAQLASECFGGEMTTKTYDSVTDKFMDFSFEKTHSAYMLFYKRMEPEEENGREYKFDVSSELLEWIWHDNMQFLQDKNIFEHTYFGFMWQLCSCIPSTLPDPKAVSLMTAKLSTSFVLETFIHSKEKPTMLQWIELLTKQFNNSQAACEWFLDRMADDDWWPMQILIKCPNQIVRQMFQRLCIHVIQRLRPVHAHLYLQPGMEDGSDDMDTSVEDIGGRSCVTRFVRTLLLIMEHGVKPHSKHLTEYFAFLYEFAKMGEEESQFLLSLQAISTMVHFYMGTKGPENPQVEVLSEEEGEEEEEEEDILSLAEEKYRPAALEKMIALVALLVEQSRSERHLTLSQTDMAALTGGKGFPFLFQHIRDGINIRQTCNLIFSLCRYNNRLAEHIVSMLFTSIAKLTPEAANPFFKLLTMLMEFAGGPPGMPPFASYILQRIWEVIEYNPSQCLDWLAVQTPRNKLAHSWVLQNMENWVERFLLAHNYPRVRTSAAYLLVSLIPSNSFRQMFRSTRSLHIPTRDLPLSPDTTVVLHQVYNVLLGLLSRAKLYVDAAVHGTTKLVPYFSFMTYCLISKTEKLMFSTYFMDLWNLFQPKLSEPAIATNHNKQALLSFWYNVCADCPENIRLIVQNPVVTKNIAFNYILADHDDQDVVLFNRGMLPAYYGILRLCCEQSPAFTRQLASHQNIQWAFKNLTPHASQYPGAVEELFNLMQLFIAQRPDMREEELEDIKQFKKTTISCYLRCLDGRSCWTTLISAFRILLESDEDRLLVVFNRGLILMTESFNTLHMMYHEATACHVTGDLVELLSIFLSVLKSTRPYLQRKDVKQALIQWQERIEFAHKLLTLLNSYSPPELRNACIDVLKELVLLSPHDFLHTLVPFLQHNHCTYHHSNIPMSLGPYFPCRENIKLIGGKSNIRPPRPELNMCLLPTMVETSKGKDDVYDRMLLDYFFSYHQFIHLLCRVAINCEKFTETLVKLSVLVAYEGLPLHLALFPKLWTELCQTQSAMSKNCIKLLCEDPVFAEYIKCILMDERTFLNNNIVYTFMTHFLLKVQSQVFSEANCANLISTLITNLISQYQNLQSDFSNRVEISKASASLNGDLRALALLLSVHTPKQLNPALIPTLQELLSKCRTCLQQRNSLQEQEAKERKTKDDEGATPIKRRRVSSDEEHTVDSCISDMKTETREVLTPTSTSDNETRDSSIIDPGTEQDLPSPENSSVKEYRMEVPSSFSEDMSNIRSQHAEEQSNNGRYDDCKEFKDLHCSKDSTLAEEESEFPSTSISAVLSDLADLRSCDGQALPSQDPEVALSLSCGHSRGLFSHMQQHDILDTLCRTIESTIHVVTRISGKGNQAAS
Summary of the method: (§1)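 Labelled DUBs from HEK293T lysate were NeutrAvidin-enriched, digested with LysC and trypsin, and run by diaPASEF LC-MS/MS. Before that, each 495 µg sample in Tris/CHAPS/IGEPAL buffer with protease inhibitors was treated in triplicate with fragment at 200 µM or vehicle for 3 h, then with Biotin-Ahx-Ub-VS at 0.5 µM final for 1 h. Values are average log2 ratios of fragment over vehicle by unpaired t-test, based on global-median-normalised Spectronaut label-free quantities from proteins with ≥2 unique peptides.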

[2] = molecular target: T1, USP36 (UniProt Q9P275)
T1 sequence (whole entry): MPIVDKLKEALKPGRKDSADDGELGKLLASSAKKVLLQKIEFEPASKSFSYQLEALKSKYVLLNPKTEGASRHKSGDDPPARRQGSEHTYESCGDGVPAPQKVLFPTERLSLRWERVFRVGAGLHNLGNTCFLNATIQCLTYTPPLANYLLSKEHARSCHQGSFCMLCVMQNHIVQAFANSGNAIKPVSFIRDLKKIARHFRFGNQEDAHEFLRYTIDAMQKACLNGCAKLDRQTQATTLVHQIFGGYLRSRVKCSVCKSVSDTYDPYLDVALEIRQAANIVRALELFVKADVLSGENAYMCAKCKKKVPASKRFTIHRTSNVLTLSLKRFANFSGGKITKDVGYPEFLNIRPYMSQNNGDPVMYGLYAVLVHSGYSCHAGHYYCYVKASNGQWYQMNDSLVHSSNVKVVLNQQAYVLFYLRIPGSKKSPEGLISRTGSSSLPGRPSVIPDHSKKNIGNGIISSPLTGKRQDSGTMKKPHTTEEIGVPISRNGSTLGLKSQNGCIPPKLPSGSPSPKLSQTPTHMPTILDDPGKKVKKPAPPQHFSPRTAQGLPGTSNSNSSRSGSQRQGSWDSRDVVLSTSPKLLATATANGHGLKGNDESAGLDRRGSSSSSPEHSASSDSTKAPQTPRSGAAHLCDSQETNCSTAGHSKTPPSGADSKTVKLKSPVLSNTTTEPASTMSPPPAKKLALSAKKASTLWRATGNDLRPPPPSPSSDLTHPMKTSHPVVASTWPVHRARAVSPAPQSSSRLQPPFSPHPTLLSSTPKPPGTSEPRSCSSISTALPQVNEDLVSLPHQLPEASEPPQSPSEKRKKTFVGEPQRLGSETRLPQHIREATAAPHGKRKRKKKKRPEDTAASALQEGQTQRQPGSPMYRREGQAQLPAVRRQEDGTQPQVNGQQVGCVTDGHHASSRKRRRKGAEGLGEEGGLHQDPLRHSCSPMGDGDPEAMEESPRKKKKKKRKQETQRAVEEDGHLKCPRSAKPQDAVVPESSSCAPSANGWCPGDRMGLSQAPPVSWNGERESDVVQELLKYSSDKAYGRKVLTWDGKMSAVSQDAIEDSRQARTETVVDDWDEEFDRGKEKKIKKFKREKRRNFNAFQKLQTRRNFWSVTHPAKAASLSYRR
Summary of the method: as §1

[3] = molecular target: T2, USP38 (UniProt Q8NB14)
T2 sequence (whole entry): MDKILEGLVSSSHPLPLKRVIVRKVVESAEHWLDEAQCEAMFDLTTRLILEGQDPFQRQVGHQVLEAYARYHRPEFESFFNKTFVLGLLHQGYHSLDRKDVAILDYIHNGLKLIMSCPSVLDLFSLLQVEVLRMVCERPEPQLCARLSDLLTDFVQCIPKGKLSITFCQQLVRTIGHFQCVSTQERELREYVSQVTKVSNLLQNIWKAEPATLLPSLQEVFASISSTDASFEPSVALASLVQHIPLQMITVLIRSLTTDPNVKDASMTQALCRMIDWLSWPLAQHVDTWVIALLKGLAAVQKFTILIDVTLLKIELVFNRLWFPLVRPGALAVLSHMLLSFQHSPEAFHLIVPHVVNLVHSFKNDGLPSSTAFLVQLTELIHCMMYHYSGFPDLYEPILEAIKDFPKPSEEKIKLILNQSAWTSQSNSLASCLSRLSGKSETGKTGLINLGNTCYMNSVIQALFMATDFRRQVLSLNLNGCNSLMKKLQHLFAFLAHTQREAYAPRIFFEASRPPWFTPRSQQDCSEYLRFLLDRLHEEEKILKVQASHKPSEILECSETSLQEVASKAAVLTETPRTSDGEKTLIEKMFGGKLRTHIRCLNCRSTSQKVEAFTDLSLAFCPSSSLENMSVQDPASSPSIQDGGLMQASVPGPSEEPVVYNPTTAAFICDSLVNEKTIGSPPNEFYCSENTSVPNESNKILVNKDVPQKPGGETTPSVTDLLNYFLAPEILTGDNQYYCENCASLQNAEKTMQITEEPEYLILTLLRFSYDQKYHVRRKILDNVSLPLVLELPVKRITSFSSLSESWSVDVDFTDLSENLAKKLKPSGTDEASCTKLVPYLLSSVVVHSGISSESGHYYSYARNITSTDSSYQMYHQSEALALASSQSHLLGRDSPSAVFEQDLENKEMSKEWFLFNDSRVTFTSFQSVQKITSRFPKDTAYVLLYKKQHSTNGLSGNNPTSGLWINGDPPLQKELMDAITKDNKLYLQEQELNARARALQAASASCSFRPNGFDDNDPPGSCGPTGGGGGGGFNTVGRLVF
Summary of the method: as §1

[4] = molecular target: T3, USP39 (UniProt Q53GS9)
T3 sequence (whole entry): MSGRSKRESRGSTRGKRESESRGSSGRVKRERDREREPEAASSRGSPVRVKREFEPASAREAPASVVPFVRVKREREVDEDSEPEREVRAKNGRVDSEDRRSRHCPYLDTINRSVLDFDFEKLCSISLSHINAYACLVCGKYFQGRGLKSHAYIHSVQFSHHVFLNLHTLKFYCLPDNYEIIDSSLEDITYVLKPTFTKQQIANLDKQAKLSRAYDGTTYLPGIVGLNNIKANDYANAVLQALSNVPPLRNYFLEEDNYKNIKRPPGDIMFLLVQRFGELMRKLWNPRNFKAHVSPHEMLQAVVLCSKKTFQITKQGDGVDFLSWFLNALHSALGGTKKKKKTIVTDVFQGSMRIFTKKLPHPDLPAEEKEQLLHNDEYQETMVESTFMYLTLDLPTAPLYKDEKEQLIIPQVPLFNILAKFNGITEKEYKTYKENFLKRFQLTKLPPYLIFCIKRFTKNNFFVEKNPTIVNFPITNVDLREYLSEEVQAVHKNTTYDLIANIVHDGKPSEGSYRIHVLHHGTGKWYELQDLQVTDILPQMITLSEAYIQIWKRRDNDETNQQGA
Summary of the method: as §1

[5] = molecular target: T4, USP4 (UniProt Q13107)
T4 sequence (whole entry): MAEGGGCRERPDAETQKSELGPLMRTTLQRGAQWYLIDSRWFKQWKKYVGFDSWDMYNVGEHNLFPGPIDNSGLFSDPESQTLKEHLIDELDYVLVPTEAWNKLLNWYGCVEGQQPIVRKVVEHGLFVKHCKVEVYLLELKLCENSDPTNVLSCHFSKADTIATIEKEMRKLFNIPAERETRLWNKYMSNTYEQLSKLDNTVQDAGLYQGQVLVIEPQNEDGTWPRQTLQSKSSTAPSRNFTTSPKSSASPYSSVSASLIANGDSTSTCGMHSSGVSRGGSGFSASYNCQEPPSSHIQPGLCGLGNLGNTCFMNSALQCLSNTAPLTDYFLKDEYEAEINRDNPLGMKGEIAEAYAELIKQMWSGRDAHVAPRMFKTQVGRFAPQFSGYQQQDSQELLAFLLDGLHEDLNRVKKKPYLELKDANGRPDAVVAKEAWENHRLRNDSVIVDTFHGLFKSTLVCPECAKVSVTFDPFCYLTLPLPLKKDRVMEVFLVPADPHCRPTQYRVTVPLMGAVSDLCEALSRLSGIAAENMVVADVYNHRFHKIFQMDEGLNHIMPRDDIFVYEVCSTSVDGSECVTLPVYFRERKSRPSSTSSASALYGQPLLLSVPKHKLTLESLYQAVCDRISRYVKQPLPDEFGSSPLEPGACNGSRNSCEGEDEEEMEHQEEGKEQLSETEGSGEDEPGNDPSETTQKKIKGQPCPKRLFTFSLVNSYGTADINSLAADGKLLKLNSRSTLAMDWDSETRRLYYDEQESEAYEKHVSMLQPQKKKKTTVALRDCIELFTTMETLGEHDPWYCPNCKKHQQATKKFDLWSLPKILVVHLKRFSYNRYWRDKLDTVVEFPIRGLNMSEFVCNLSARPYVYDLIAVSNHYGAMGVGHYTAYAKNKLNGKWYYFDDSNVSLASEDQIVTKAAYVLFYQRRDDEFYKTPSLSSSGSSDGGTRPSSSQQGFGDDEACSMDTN
Summary of the method: as §1

Measured: log2 ratio of Biotin-Ahx-Ub-VS probe labelling

C[C@@H](NC(=O)CCl)c1cccc(C#N)c1
inactive: [1] -0.444 | [2] 0.00395 | [3] -0.0294 | [4] 0.198 | [5] 0.0193
